Only some compounds are listed: those with a hit (about 1.3% of all), similar ones and a draw of the others.
RPL19A-GFP yeast = modulators of TOR pathway RPL19A-GFP in S. cerevisiae | S. cerevisiae RPL19A-GFP strain, flow cytometry, 3 h; stronger effect = lower value | percent response vs DMSO, % at 10 µM | 330,000 compounds, 0.3% hits | AID 2025;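 active = percent response vs DMSO below 50%; inconclusive = fewer than 70 events counted for the yeast strain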;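 also: median channel GFP fluorescence of the barcoded RPL19A-GFP strain; ratio of sample median GFP to plate DMSO average so 100% = DMSO; lower means less RPL19A-GFP as with rapamycin TOR inhibition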
AGP1-GFP MLPCN = alters AGP1-GFP fluorescence in TOR pathway yeast screen; AID 2066; 320,000 compounds, 0.02% hits; GFP response vs DMSO, % at 10 µM; S. cerevisiae AGP1-GFP multiplex flow cytometry, 3 h; GFP as percent of DMSO wells;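 active = GFP response relative to DMSO above a set limit, near screen average plus 3 SD, cut at about 150% in these data; inconclusive = fewer than 70 cells counted for the yeast strain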;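 also: median GFP channel fluorescence of the gated AGP1 strain per well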
CIT2 TOR yeast = yeast TOR pathway CIT2-GFP modulation; 320,000 compounds, 0.065% hits; S. cerevisiae CIT2-GFP strain, flow cytometry, 3 h; 100 means same as DMSO wells; AID 2029; GFP response vs DMSO, % at 10 µM;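 active = GFP response relative to DMSO above a set limit, near the screen mean plus 3 SD, cut at about 150% in these data; inconclusive = Fewer than 70 cells measured for a yeast strain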;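 also: ratio of well median GFP fluorescence to mean of DMSO wells on the plate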
MEP2-GFP yeast = yeast TOR pathway MEP2-GFP modulation; AID 2016; GFP response vs DMSO, % at 10 µM; 330,000 compounds, 0.51% hits; S. cerevisiae MEP2-GFP strain, flow cytometry GFP, 3 h; 100% = DMSO control level;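 active = GFP response versus DMSO above a set limit, roughly screen mean plus 3 SD, cut at about 180% in these data; inconclusive = fewer than 70 cells counted for a yeast strain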;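 also: median GFP fluorescence of the barcode-gated MEP2-GFP cells per well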
LAP4 TOR yeast = yeast TOR pathway LAP4-GFP modulation. GFP response vs DMSO, % at 10 µM. AID 2023. 320,000 compounds, 0.34% hits. S. cerevisiae LAP4-GFP multiplex, flow cytometry GFP, 3 h; median GFP as percent of DMSO wells;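 active = GFP response vs DMSO above a set limit, about the screen mean plus 3 SD, cut at about 150% in these data; inconclusive = under 70 cell events counted for the yeast strain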
Efflux pump mplx = antifungal efflux pump inhibition, Nile Red retention; AID 485275; inhibition, % at 10 µM; 330,000 compounds, 0.44% hits; S. cerevisiae Candida pump triplex;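 active = plate passing quality check with inhibition over a set limit, or well fluorescence over plate mean plus 4 SD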;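 also: Nile Red retained in pooled yeast measured as flow cytometry median fluorescence; 0% = buffer negative control and 100% = Enniatin B positive control; higher means more Nile Red kept so more efflux inhibition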
Cmpd fluor yeast = counter-screen for efflux pump inhibitors: compound fluorescence; shares compounds with Efflux pump mplx; 1,700 compounds, 4% hits; S. cerevisiae AD/pABC3, flow cytometry; fluorescence ratio to DMSO, % at 10 µM;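 active = fluorescence ratio to DMSO above its plate's cutoff, the plate mean ratio plus 5 SD, cut at about 210% in these data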;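 also: unstained yeast with no Nile Red so the signal is compound autofluorescence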
Mdr1 pump inh = inhibitors of Candida albicans Mdr1 efflux pump. shares compounds with Efflux pump mplx. S. cerevisiae AD/CaMDR1, Nile Red efflux, flow cytometry. inhibition, % at 10 µM. 1,700 compounds, 1% hits. AID 588518; in the data active = inhibition above about 26%;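 also: 0% = DMSO vehicle and 100% = reference inhibitor; higher means more Nile Red retained so more efflux inhibition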
Cdr2 pump inh = inhibitors of Candida albicans Cdr2 efflux pump | shares compounds with Efflux pump mplx | Nile Red retention ratio vs DMSO, % at 10 µM | S. cerevisiae AD/CaCDR2, Nile Red retention, flow cytometry | 1,700 compounds, 4% hits | AID 588520; in the data active = Nile Red retention ratio vs DMSO above about 190%;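 also: higher ratio means more blocking of Cdr2 efflux of the dye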
Cdr1 pump inh = inhibitors of Candida albicans Cdr1 efflux pump; shares compounds with Efflux pump mplx; S. cerevisiae AD/CaCDR1, Nile Red efflux, flow cytometry; 1,700 compounds, 1% hits; inhibition, % at 10 µM;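 active = inhibition above the screen-wide mean plus twice its standard deviation, cut at about 32% in these data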
The depositor's hits bear a star; ? = inconclusive; nt = no result given; + = active, no number; [ ] = dose if it differs, or a comment.

SMILES | RPL19A-GFP yeast | AGP1-GFP MLPCN | CIT2 TOR yeast | MEP2-GFP yeast | LAP4 TOR yeast | Efflux pump mplx | Cmpd fluor yeast | Mdr1 pump inh | Cdr2 pump inh | Cdr1 pump inh
O=C(Nc1nnc(-c2ccc(F)cc2)s1)Nc1ccccc1F | 98 | 104 | 98 | 103 | 108 | 0.8* | 102 | 0 | 108 | 0
Cc1ccc(NC(=O)c2ccc(-n3cccn3)c([N+](=O)[O-])c2)cc1 | 101 | 96 | 97 | 104 | 110 | 0 | nt | nt | nt | nt
O=C(CCCOc1ccccc1)Nc1ccccc1C(F)(F)F | 101 | 102 | 99 | 91 | 100 | 10* | 100 | 0 | 105 | 0
CSCc1ccc(C(=O)NCCSc2ccc(Br)cc2)cc1 | 101 | 75 | 80 | 97 | 76 | 7.4* | 93 | 0 | 87 | 0
CC(C(=O)Nc1ccccc1)C(=O)Nc1ccccc1 | 110 | 97 | 104 | 107 | 92 | 1 | nt | nt | nt | nt
O=C(CN1C(=O)NC2(CCCC2)C1=O)NNC(=O)c1ccccc1F | 90 | 90 | 90 | 92 | 80 | 0 | nt | nt | nt | nt
ClCc1cc2ccccc2nc1Cl | 99 | 98 | 106 | 104 | 93 | 0 | nt | nt | nt | nt
O=C(NC1CCCCC1)c1cc2ccccc2cc1O | 84 | 107 | 96 | 125 | 139 | 1.1* | 99 | 0 | 108 | 0
O=C(N=C1SC2CS(=O)(=O)CC2N1c1ccc(OC(F)(F)F)cc1)C1CC1 (configuration not stated) | 94 | 95 | 102 | 98 | 87 | 0 | nt | nt | nt | nt
COc1nc(NC23CC4CC(CC(C4)C2)C3)nc(OC)n1 | 95 | 99 | 97 | 101 | 90 | 0.5* | 104 | 0 | 103 | 0
Cc1cnc(C(=O)OC(C)C(=O)c2c(C)[nH]c3ccccc23)cn1 (configuration not stated) | 88 | 92 | 71 | 87 | 125 | 0 | nt | nt | nt | nt
O=C(NC(=S)Nc1ccccc1N1CCOCC1)c1ccc(-c2cccc(Cl)c2)o1 | 99 | 95 | 100 | 101 | 97 | 11* | 105 | 0 | 89 | 0
CC(C)[C@H](NC(=O)c1ccccc1Cl)C(=O)Nc1nc(-c2ccccn2)cs1 | 95 | 102 | 95 | 93 | 103 | 1 | nt | nt | nt | nt
CCOc1ccc(C(=O)Nc2cccc(-c3nc4cccnc4o3)c2)cc1Cl | 100 | 90 | 109 | 107 | 125 | 1.0* | 113 | 0 | 114 | 0
COc1ccc(Cn2c(-c3ccccc3)nc3c(c(=O)c4ccccc4n3C)c2=O)cc1 | 111 | 110 | 107 | 106 | 95 | 1.1* | 110 | 0 | 119 | 0
O=C(CC1C[C@H](C(=O)N2CCOCC2)[C@@]2(CCC3CCCC3)c3[nH]c4ccccc4c3CCN2C1=O)NCC12CC3CC(CC(C3)C1)C2 (some centres not stated) | 90 | 99 | 92 | 86 | 96 | 1.2* | 109 | 0 | 123 | 0
CCn1cc(C(=O)NCCCN2CCCC2)c(=O)c2cc(S(=O)(=O)N3CCc4ccccc4C3)ccc21 | 105 | 90 | 72 | 103 | 85 | 1.1* | 100 | 0 | 102 | 0
Cc1cccc(NC2=Nc3ccccc3N3C2=Nc2c(c(C)nn2-c2ccccc2)C3c2ccc(O)c(O)c2)c1 (configuration not stated) | 96 | 27 | 79 | 109 | 100 | 0 | nt | nt | nt | nt
COc1ccc(CCNC(=O)c2ccc(NC(=O)CC3SC(N4CCCC4)=NC3=O)cc2)cc1 (configuration not stated) | 97 | 108 | 107 | 92 | 94 | 0 | nt | nt | nt | nt
Cc1ccccc1NC(=O)CCC(=O)N/N=C/c1cc([N+](=O)[O-])ccc1O | 104 | 85 | 76 | 101 | 100 | 0 | nt | nt | nt | nt
c1ccc(CNc2cnccn2)cc1 | 97 | 97 | 98 | 98 | 98 | 0 | nt | nt | nt | nt
O=C(NC(=O)c1ccccc1)Nc1ccc(Cl)cn1 | 103 | 93 | 94 | 102 | 94 | 0.4* | 103 | 0 | 96 | 0
COc1ccc(/C(O)=C2\C(=O)C(=O)N(CCN(C)C)C2c2cccc(OC)c2OC)cc1 (configuration not stated) | 108 | 107 | 108 | 110 | 100 | 6.5* | 101 | 0 | 98 | 0
CCOC(=O)c1sc2nc3c(SCC(=O)O)cc(C(=O)c4ccccc4O)cn3c(=O)c2c1C | 98 | 100 | 102 | 94 | 98 | 1.5* | 100 | 0 | 101 | 0
CCN1CCN(C(=O)/C=C/c2ccc(C)o2)CC1 | 104 | 104 | 109 | 103 | 90 | 0 | nt | nt | nt | nt
SMILES | RPL19A-GFP yeast | AGP1-GFP MLPCN | CIT2 TOR yeast | MEP2-GFP yeast | LAP4 TOR yeast | Efflux pump mplx | Cmpd fluor yeast | Mdr1 pump inh | Cdr2 pump inh | Cdr1 pump inh
COc1cccc(C(=O)NC2CC(C)(C)Cc3c2cnn3-c2cccc(F)c2)c1OC (configuration not stated) | 98 | 101 | 95 | 111 | 105 | 0 | 107 | 0 | 106 | 0
COc1cc(CCC(=O)NNC(=O)c2cccc(Cl)c2)cc(OC)c1OC | 94 | 100 | 95 | 103 | 109 | 0 | nt | nt | nt | nt
CC(C)c1nc(C(N)=O)c2[nH]c(=O)n(-c3ccc(F)cc3)c2n1 | 99 | 98 | 97 | 104 | 101 | -1 | nt | nt | nt | nt
COc1ccc(-c2sc3ccc(OC)cc3c2-c2ccc(OCCN3CCOCC3)cc2)cc1 | nt | nt | nt | nt | nt | 52* | 100 | 16 | 96 | 55*
C/C(=N\Nc1cc(C(F)(F)F)ccc1Cl)c1ccncc1 | 102 | 90 | 113 | 101 | 95 | 0 | nt | nt | nt | nt
CCC1Nc2ncnc(N3CCN(c4ccccc4)CC3)c2N(Cc2ccccc2)C1=O (configuration not stated) | 104 | 109 | 101 | 100 | 106 | 0 | 107 | 0 | 120 | 0
CC(=O)N1CCC(O)(c2cccc(C(F)(F)F)c2)CC1 | 96 | 100 | 102 | 100 | 92 | 0 | nt | nt | nt | nt
Cc1ccc(C)c(C(=O)COC(=O)c2ccc(C)c(S(=O)(=O)N3CCOCC3)c2)c1 | 93 | 93 | 94 | 91 | 88 | 1.1* | 87 | 0 | 95 | 0
O=[N+]([O-])c1cccc(-c2nc3ccccc3s/c2=N/O)c1 | 82 | 69 | 75 | 88 | 132 | 0.7* | 116 | 0 | 116 | 0
CCC1Nc2ncnc(N3CCN(c4ccccn4)CC3)c2N(Cc2ccc(Cl)cc2)C1=O (configuration not stated) | 98 | 88 | 90 | 92 | 105 | 0 | nt | nt | nt | nt
O=C(COC(=O)[C@H](Cc1ccccc1)NC(=O)c1cccs1)NC1CCCCC1 | 102 | 100 | 103 | 91 | 100 | 18* | 104 | 0 | 109 | 0
